As usually defined, the inhibition is the percentage by which the read-out fell short of the control.

The structures appear in SMILES notation. Values without a mark were called inactive. No rule for the calls is given here.

For 39 molecules, inhibition results are on record in PubChem BioAssay.

Sequence of Pantothenate synthetase (Mycobacterium tuberculosis (strain ATCC 25618 / H37Rv)) (P9WIL5 whole entry, looked up): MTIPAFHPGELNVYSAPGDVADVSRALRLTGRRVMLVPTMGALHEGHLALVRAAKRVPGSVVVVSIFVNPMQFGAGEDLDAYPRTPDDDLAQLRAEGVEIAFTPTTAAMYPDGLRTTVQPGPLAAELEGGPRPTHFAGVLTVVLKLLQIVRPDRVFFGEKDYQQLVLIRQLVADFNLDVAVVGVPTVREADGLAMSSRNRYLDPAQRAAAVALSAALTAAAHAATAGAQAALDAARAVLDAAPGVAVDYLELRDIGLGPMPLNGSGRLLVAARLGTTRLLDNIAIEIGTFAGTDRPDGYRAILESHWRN

The assay concerns the target Pantothenate synthetase (Mycobacterium tuberculosis (strain ATCC 25618 / H37Rv)) (UniProt P9WIL5). Briefly: Recombinant Mtb pantothenate synthetase (PanC) inhibitors, coupled enzyme, confirmatory (AID 375).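 Also: 0% = full reaction with vehicle and 100% = no enzyme background.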 As to conditions: coupled enzyme assay; at 10 µM, active compounds read high.
For `COc1ccc(OC)c(S(=O)(=O)Nc2ccc(C(N)=O)cc2)c1`, the inhibition is 0%.
For `CCCn1c(SCC(=O)Nc2nnc(-c3ccccc3)s2)nnc1-c1ccccn1`, the inhibition was 0%.
The same measure for `O=C(Nc1cccc(F)c1)c1cccc(S(=O)(=O)N2CCOCC2)c1`: 0%; for `CCc1cccc2c(=O)c(C(=O)N3CCCCCC3)c[nH]c12`: 0%.
As for `Cc1nc(=S)n(-c2ccccc2)[nH]1`, the figure is 0%; as for `Nc1nc(CN2CCN(Cc3ccc4c(c3)OCO4)CC2)nc(Nc2ccccc2)n1`, 0%; as for `O=C(NC1CCN(Cc2ccccc2)CC1)C1CCN(S(=O)(=O)c2cccc3cccnc23)CC1`, 0%.
As for `Cc1cc(C)c2nc(N)sc2c1`, the figure is 0%; as for `Cc1cnn(C(=S)NCc2ccco2)c1`, 0%.
`O=C(Nc1ccc2c(c1)OCO2)C1CCCN1C(=O)Nc1ccccc1F` (centres undefined): the inhibition is 3%.
The same measure for `c1ccc(-c2n[nH]c3ccccc23)cc1`: 0%; for `O=C(CSc1nc2ccsc2c(=O)n1NC(=O)c1ccccc1)Nc1nccs1`: 0%; for `Cc1cccc(N(CC(=O)Nc2ccc(CC#N)cc2)S(C)(=O)=O)c1`: 2%.
On to `COc1ccc(C(=O)N2CCN(C3CCCCC3)CC2)c(OC)c1`, for which the inhibition was 0%.
With `Cc1cc(NC(=O)Cc2cn3ccsc3n2)n(-c2ccccc2)n1`, the inhibition is 1%.
As for `CC(C)C(NC(=O)c1ccc(S(=O)(=O)N2CCOCC2)cc1)c1nc2ccccc2[nH]1` (centres undefined), the figure is 0%; as for `COc1ccc(C2C(C(C)=O)=C(C)N=c3s/c(=C\c4ccc5c(c4)OCO5)c(=O)n32)c(OC)c1` (centres undefined), 0%.
The same measure for `Cc1cc(C)c2c(n1)nn1c(C3CC3)cc(C(F)(F)F)nc21`: 5%.
Consider `CCOC(=O)N1CCC(NC(=O)Cc2ccc(-n3c(=O)[nH]c4ccccc4c3=O)cc2)CC1`, for which the inhibition is 3%.
Turning to `CN(C(=O)Cn1c(=O)n(CCCCC(=O)NC2CCCC2)c(=O)c2ccccc21)C1CCCCC1`, the inhibition was 0%.
As for `COc1ccccc1C(=O)NCC(=O)Nc1ccccc1`, the figure is 0%.
The same measure for `CC(=O)Nc1ccc(S(=O)(=O)N2CCN(C(=O)CCC3CCCC3)CC2)cc1`: 0%.
The same measure for `CN1CC(=O)N(CC(=O)NCCc2ccc(F)cc2)c2ccccc2C1=O`: 0%.
As to `Cc1cccc(OCC(=O)N2CCN(C(=O)Cc3ccccc3)CC2)c1`, the inhibition was 1%.
Turning to `O=C(Nc1ccccn1)N1CCOCC1`, the inhibition was 4%.
As for `COc1ccc(NCc2nnc(SCC(=O)Nc3cc(C)cc(C)c3)o2)cc1`, the figure is 0%; as for `O=C1CN(c2ccccc2F)C(=O)CN1c1ccccc1F`, 0%.
The same measure for `Cc1nc2ccc(NC(=O)N3CCSCC3)cc2s1`: 1%.
As for `CCOC(=O)C1=C(C)N=C2SCCC(=O)N2C1c1cc(Br)ccc1OC` (centres undefined), the figure is 5%.
As to `CCCNc1nc(N2CCOCC2)nc(N2CCOCC2)n1`, the inhibition was 0%.
As for `COc1ccccc1CNS(=O)(=O)c1cccc(S(=O)(=O)N2CCOCC2)c1`, the figure is 0%; as for `Cc1nnc(SCC(=O)Nc2ccc3c(c2)OCCO3)n1CC1CCCO1` (centres undefined), 0%; as for `CCN(CC)CC(C)CNC(=O)CC(C(=O)N1CCc2ccccc21)n1ccnc1` (centres undefined), 2%.
As for `CCN(CCO)C(=O)CC(c1ccccc1)c1cc(Br)ccc1O` (centres undefined), the figure is 5%; as for `CCOC(=O)c1cccc(NC(=O)c2ccco2)c1`, 0%; as for `CCOC(=O)Nc1ccc2c(c1)N(C(=O)CN(CC)CC)c1ccccc1C=C2`, 0%.
The same measure for `CCCC(=O)Nc1cccc(NC(=O)CN2CCN(c3ccccc3OC)CC2)c1`: 0%.
With `O=c1oc(-c2ccco2)nc2ccccc12`, the inhibition was 2%.
As for `CN(C)S(=O)(=O)NC(c1ccccc1)c1ccccc1`, the figure is 4%.
